# Measured values taken from PubChem BioAssay (NCATS).
# Inconclusive results are not listed. Entries that show only a call come without a potency. Activity calls are given as the source filed them. Calls follow the shape of the dose curve; as a rule, active = well fitted inhibition curve with a large enough effect; inconclusive = small, poorly fitted or top-dose-only effect; inactive = flat fitted curve, though single readings scatter.
# Experiments:
# Test in all cases: qHTS profiling for inhibitors of Plasmodium falciparum proliferation (AID 504749); also: nearly all actives have a fitted effect of over 60% in size
# Settings in all cases: P. falciparum in erythrocytes, SYBR Green DNA, 72 h; series mostly up to 28.7 µM
# CP256 = system: CP256
# How it was run: (§1)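 Each compound contacts P. falciparum-infected red blood cells for 72 h at 37 C; lysis buffer (Tris, EDTA, saponin, Triton X, SYBR Green I) is added and fluorescence measured next morning; values normalized to controls.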
# CP260 = system: CP260
# How it was run: as §1
# CP262 = system: CP262
# How it was run: as §1
# CP265 = system: CP265
# How it was run: as §1
# CP268 = system: CP268
# How it was run: as §1
# CP269 = system: CP269
# How it was run: as §1
# CP286 = system: CP286
# How it was run: as §1
# CP291 = system: CP291
# How it was run: as §1
# CP297 = system: CP297
# How it was run: as §1
# CP305 = system: CP305
# How it was run: as §1
# CP315 = system: CP315
# How it was run: as §1
# CP325 = system: CP325
# How it was run: as §1
# CP329 = system: CP329
# How it was run: as §1
# CP335 = system: CP335
# How it was run: as §1
# DFO2036 = system: DFO2036
# How it was run: as §1
# DIV14 = system: DIV14
# How it was run: as §1
# DIV17 = system: DIV17
# How it was run: as §1
# DIV30 = system: DIV30
# How it was run: as §1
# Dd2 = system: Dd2
# How it was run: as §1
# CP266 = system: CP266
# How it was run: as §1
# Potency is read from the fitted curve at half-maximal effect.
Compound,Potency (CP256),Potency (CP260),Potency (CP262),Potency (CP265),Potency (CP268),Potency (CP269),Potency (CP286),Potency (CP291),Potency (CP297),Potency (CP305),Potency (CP315),Potency (CP325),Potency (CP329),Potency (CP335),Potency (DFO2036),Potency (DIV14),Potency (DIV17),Potency (DIV30),Potency (Dd2),Potency (CP266)
CNC1CCCN(c2c(F)cc3c(=O)c(C(=O)O)cn(C4CC4)c3c2OC)C1 (configuration not stated),inactive,inactive,inactive,inactive,inactive,inactive,inactive,inactive,inactive,inactive,inactive,inactive,inactive,inactive,inactive,inactive,inactive,inactive,inactive,
CCOc1cc(N)c(Cl)cc1C(=O)NCC1CN(Cc2ccc(F)cc2)CCO1 (configuration not stated),2.82 µM (active),11.2 µM (active),6.01 µM (active),3.16 µM (active),,13.5 µM (active),3.98 µM (active),12 µM (active),,10.7 µM (active),,,13.5 µM (active),6.75 µM (active),,,,,,
CN(C)CCc1c[nH]c2ccc(CS(=O)(=O)N3CCCC3)cc12,inactive,inactive,inactive,inactive,inactive,inactive,inactive,inactive,inactive,inactive,inactive,inactive,inactive,,inactive,inactive,inactive,inactive,inactive,inactive
COc1cc(NS(=O)(=O)c2ccc(N)cc2)nc(OC)n1,inactive,inactive,inactive,inactive,inactive,inactive,inactive,inactive,inactive,inactive,inactive,inactive,inactive,inactive,inactive,inactive,inactive,inactive,inactive,
OC(Cn1cncn1)(Cn1cncn1)c1ccc(F)cc1F,inactive,inactive,inactive,inactive,inactive,,inactive,inactive,inactive,inactive,inactive,inactive,inactive,inactive,inactive,,inactive,inactive,inactive,inactive
CC(=O)Oc1ccccc1C(=O)Nc1ncc([N+](=O)[O-])s1,inactive,8.91 µM (active),inactive,inactive,inactive,inactive,12.6 µM (active),inactive,inactive,inactive,inactive,inactive,inactive,,inactive,13.5 µM (active),12 µM (active),inactive,,inactive
C1CCC(C(CC2CCCCN2)C2CCCCC2)CC1 (configuration not stated),10 µM (active),8.91 µM (active),inactive,,12 µM (active),13.5 µM (active),3.98 µM (active),12 µM (active),13.5 µM (active),,,,,9.53 µM (active),11.2 µM (active),3.79 µM (active),3.38 µM (active),,12.6 µM (active),15.1 µM (active)
